# Screening data as filed in PubChem.
# CDC25B CDK2 inh: human CDC25B-CDK2/CyclinA binding inhibition | HTRF CDC25B-CDK2/CyclinA binding, anti-His/anti-Flag; hits give high values | z-score (concentration not given with the values) | 94,000 tested, 0.72% active | AID 1259370; in the data active = z-score above about 3.2
# HIV TAR-Tat: HIV-1 TAR-Tat binding disruption; AID 1259389; 100,000 tested, 0.6% active; HIV-1 TAR RNA, Tat peptide displacement FRET; hits give high values; z-score (concentration not given with the values); active = z-score of 3 or more in at least 2 runs
# The depositor's hits bear a star; x = no result shown. Sampled rows, rich in hits. Any-hit rate of the full collection: about 0.93%.
SMILES,CDC25B CDK2 inh,HIV TAR-Tat
O=C(Nc1ccccc1SCc1cc(=O)n2c(-c3ccccc3)csc2n1)c1ccco1,x,8.39*
O=c1cc(-c2cc(O)c(O)c(O)c2)oc2cc(O)cc(O)c12,x,10.2*
O=C(COC(=O)c1cccs1)c1ccc(Cl)cc1,16.9*,x
COC(=O)c1ncn2c1C(=O)N(C1CC1)C(C)(C(=O)NCCC(C)C)C2 (configuration not stated),x,0.6
CCCOC(=O)c1ccc(N2C(=O)c3sc4nc(C)cc(COC)c4c3NC2C)cc1 (configuration not stated),-1.26,1.25
O=C1C[C@@H](c2ccc(O)cc2)Oc2cc(O)cc(O)c21,x,2.87
OC(CNCc1ccco1)C(F)(F)F (configuration not stated),-3.85,x
CCOc1cc(CNc2ccc3[nH]c(=O)[nH]c3c2)cc(Br)c1OC,6.1*,-0.04
Cc1c(C(=O)O)sc2ncnc(N3CCC(c4ccccc4)C3)c12 (configuration not stated),x,0.4
Cc1ccc(C)n1-c1cccnc1-c1ccc(C(=O)O)cc1,1.18,-4.32
C(/C=C/c1ccccc1)=Nc1ccccc1,-1.19,x
Cc1c([N+](=O)[O-])sc2nc[nH]c(=O)c12,-0.33,11.4*
Nc1ccc(O)c(C(=O)O)c1,x,21.4*
N#CC1=C2SCN(Cc3ccco3)CN2C(=O)CC1c1cccc(OCc2ccccc2)c1 (configuration not stated),3.42*,-1.2
O=C1C2N=NN(Cc3ccccc3)C2C(=O)N1c1ccc(Cl)cc1 (configuration not stated),0.86,0.49
Cc1oc2ccc(O)c(Cl)c2c1C(=O)O,-1.62,0.93
COC(=O)NC1c2ccccc2Oc2ccccc21,-0.47,0.32
COc1ccc(OC)c(C2/C(=C(\O)c3ccccc3)C(=O)C(=O)N2c2cccnc2)c1 (configuration not stated),-3.82,1.93
Cc1csc(NC(=O)C(Cc2ccccc2)NS(=O)(=O)c2ccc3c(c2)CCC(=O)N3)n1 (configuration not stated),-1.19,x
Cc1[nH]c2ccc(-c3nnc(SC(C)C(=O)Nc4ccc5c(c4)OCCO5)o3)cc2c1C (configuration not stated),0.43,-2.13
N#CC1=C2SCN(Cc3ccccc3)CN2C(=O)CC1c1ccc2c(c1)OCO2 (configuration not stated),4.01*,0.95
CCCCNc1ncnc2sc(C(=O)O)c(C)c12,x,0.95
Cc1nc2cc(NCc3ccco3)ccc2n1C,16.1*,-0.08
COc1ccc(C2CC(=O)N3CN(CCCc4ccccc4)CSC3=C2C#N)cc1OC (configuration not stated),5.85*,0.56
COc1ccccc1-c1cc(C(=O)O)c2ccccc2n1,-0.81,-3.65
SMILES,CDC25B CDK2 inh,HIV TAR-Tat
O=C(O)C1C2CC=CC2c2cc(Br)cc3c2N1CC1CC=CC31 (configuration not stated),4.91*,20.1*
Cc1ncc(CCCCN(C)C)c2c1[nH]c1ccccc12,1.14,3.66
CCOCCCNc1nc(-c2nnc(-c3ccccc3)o2)nc2ccccc12,x,-1.07
Cn1c(=O)n(Cc2ccccc2Cl)c(=O)c2c1nc1n2CCN1c1ccc(F)cc1,x,4.33
CN1CCN(C(=O)CCc2nnc3ccc(N4CCN(C)CC4)nn23)CC1,x,0.82
CSc1ccc(CNC(=O)c2ccc3c(c2)NC(=O)C2CCCCN32)cc1 (configuration not stated),x,0.46
Fc1cccc(-c2nnc3ccc(SCc4cccnc4)nn23)c1,-1.09,x
O=c1cc(CSc2nc3ccccc3[nH]2)nc2sc(-c3ccco3)nn12,-0.16,14.9*
O=C(O)c1cccc(O)c1O,x,9.56*
O=C1c2ccccc2-c2onc3c(N4CCOCC4)cc(Nc4ccc5c(c4)OCO5)c1c23,0.7,-0.81
Cc1ccc(OCc2cc(=O)n3nc(-c4ccccc4)sc3n2)cc1C,1.73,4.47*
O=C(Cn1ncn2nc3c(c2c1=O)CCCC3)Nc1ccc2c(c1)OCO2,x,1.55
CC(C)Cn1cc(NC(=O)NCCCN(C)c2ccccc2)c2ccccc2c1=O,19.5*,-0.7
Cc1nn(S(=O)(=O)c2ccc(C(C)C)cc2)c(C)c1S(=O)(=O)N1CCC(C)CC1,x,1.62
O=C(N[C@@H](Cc1ccccc1)C(=O)CCl)OCc1ccccc1,-2.21,0.24
O=C(CCc1nc2cccnc2n1-c1ccccc1)NCCc1c[nH]c2ccccc12,-2.04,-0.2
Cc1cc2c(cc3c(SCC(=O)Nc4ccccc4F)nncn32)o1,x,0.66
COc1ccc(-c2oc3cc(O[C@H]4O[C@H](CO)[C@@H](O)[C@H](O)[C@H]4O)c(OC)c(O)c3c(=O)c2OC)cc1O,x,2.34
O=C(O)c1cc(-c2ccco2)nc2ccccc12,x,23.9*
O=C(O)c1ccc(Nc2cc(N3CCOCC3)c3noc4c3c2C(=O)c2ccccc2-4)cc1,11.3*,31.5*
COc1cccc(C[C@H]2NC[C@H](O)[C@H]2OC(C)=O)c1,x,3.82*
O=C(NCCc1cccs1)c1cnc2sc(N3CCOCC3)nn2c1=O,x,0.85
Cc1c(C(=O)O)sc2ncnc(NC3CC3)c12,x,0.22
Nc1ccc(Oc2cccc(-c3ccc(N)cc3)c2)cc1,x,2.1
CCCNC(=O)c1cc2oc3ccccc3c2n1C,-1.94,0.61
SMILES,CDC25B CDK2 inh,HIV TAR-Tat
COCCOC(=O)c1c(C)oc2ccc(NS(=O)(=O)c3cc(C)ccc3C)cc12,-3.5,x
CN(C)[C@@H]1C(=O)C(C(=O)NCN2CCCC2)=C(O)[C@@]2(O)C(=O)C3=C(O)c4c(O)cccc4[C@@](C)(O)C3CC12 (some centres not stated),x,14.1*
CC(=O)N1N=C(c2cc(C3CC3)nc3ccccc23)OC1c1ccc2c(c1)OCO2 (configuration not stated),x,4.39*
CC1=C(C(=O)OC2CCCC2)C(c2cccs2)C2=C(CCCC2=O)N1 (configuration not stated),-0.87,-12.6
O=C1C(c2ccccc2)=C(Nc2ccc(F)cc2)c2ccccc21,-1.02,0.45
Cc1cc(C)cc(OCc2cc(=O)n3oc(C)cc3n2)c1,-0.7,0.64
CCc1ccccc1N1CSC2=C(C#N)C(c3cccc(F)c3)CC(=O)N2C1 (configuration not stated),6.32*,-1.2
CN(C)c1ccc(NC(=O)CCCC(=O)O)cc1,-4.2,1.69
Cc1ccc2c(ccc(/C=C3\Sc4ccccc4N3C)[n+]2C)c1,0.39,-9.18
O=C(NCc1ccco1)c1ccc2c(=O)[nH]c3c(C(=O)NCC4CCCO4)sc(=S)n3c2c1 (configuration not stated),x,4.7*
Cc1nn2c(=O)cc(COc3cccc(C)c3C)nc2s1,-1.02,-0.75
Cc1cc(=O)n2[nH]c(C)c(-c3ccc(Cl)cc3)c2n1,-3.7,x
CC1=CC(=O)N(c2nc(-c3ccc(Cl)cc3)cs2)C1=O,-1.32,x
Cc1noc2ncn(C(C)C(=O)N3CCCc4ccccc43)c(=O)c12 (configuration not stated),x,1.03
